Screening results as filed in PubChem BioAssay.
This is a sample that favours compounds with a hit; in the whole collection about 4.1% have one here.
hcDAF12 agonist: H. contortus DAF-12 activation, primary screen; HEK293 hcDAF-12 lit1-tk-luc reporter, luminescence; 0% DMSO, 100% Δ7-dafachronic acid; AID 652067; 370,000 tested, 1.4% active; activation, % at 6.8 µM;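 active = activation above the mean of all tested compounds plus 3 SD, cut at about 5.5% in these data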
DAX1 inh-1: NR0B1 (DAX1) inhibition. HEK293 Gal4-DAX1 luciferase reporter, luminescence. P51843. 340,000 tested, 0.99% active. AID 504766. inhibition, % at 6.75 µM;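 active = inhibition above the mean over all tested compounds plus 3 SD, cut at about 4.2% in these data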;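 note: inhibition shows as a rise in luminescence from relieved DAX1 repression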
Target sequence (P51843 207-470 limits assumed): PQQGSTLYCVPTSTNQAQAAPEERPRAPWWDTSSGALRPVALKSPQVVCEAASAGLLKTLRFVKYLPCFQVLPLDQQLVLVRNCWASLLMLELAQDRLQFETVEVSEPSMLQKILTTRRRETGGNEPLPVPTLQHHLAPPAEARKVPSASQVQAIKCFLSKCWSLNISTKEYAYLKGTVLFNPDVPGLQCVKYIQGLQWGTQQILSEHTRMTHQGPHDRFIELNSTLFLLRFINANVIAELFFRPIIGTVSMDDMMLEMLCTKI
hgDAF12 agonist: agonists of H. glycines DAF-12 nuclear receptor; HEK293 GAL4-hgDAF12 UAS-luciferase reporter, agonist luminescence; normalized to butyrate control; activation, % at 6.8 µM; 370,000 tested, 1.8% active; AID 687014;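 active = activation above a cutoff set at the mean of all screened compounds plus 3 SD, cut at about 10% in these data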
DAX1 inh-2: blocks DAX1 repression of SF-1 activated StAR promoter; AID 652010; 370,000 tested, 1.1% active; HEK293T StAR-luciferase reporter, SF-1/DAX-1 repression relief; inhibition, % at 6.8 µM;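 active = inhibition above the mean over all tested compounds plus 3 SD, cut at about 3.6% in these data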;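 note: higher inhibition means more luminescence from relief of DAX-1 repression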
ssDAF-12 act: activates DAF-12 receptor from parasite S. stercoralis. HEK293 ssDAF-12/GRIP1 lit1-tk-luc reporter, luminescence; % of 3 µM dafachronic acid response. activation, % at 6.8 µM. 370,000 tested, 1% active;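 active = activation above the mean over all tested compounds plus 3 SD, cut at about 0.9% in these data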
Large screens that a line does not name were inactive.

COc1cccc(CNC(=O)CN(C)S(=O)(=O)c2ccc(Br)s2)c1	DAX1 inh-1 10
COc1cc2c(cc1NC(=O)CSc1ccccn1)oc1ccccc12	hcDAF12 agonist 6.5
O=C(CSc1nnc(-c2ccc(Br)cc2)o1)Nc1cccc2ccccc12	none
COC(=O)C1CN(Cc2ccc(F)cc2)CCS(=O)(=O)N1Cc1ccc(F)cc1 (centres undefined)	none (no result: DAX1 inh-1)
O=C(N/N=C/c1cccs1)c1cc(-c2cccc3ccccc23)n[nH]1	hgDAF12 agonist 11
COc1ccc2c(c1)C1=NN(/C(C)=C\C(C)=O)C(c3ccccc3)C1CC2 (centres undefined)	none
Cc1cc([N+](=O)[O-])ccc1NC(=O)/C=C/c1cccs1	hgDAF12 agonist 12
CC(=O)N1CCc2cc(S(=O)(=O)NC3CCN(C(=O)CCl)CC3)ccc21	none (no result: DAX1 inh-1)
CCOc1ccc(NC(=O)CN(C)C(=O)c2cc(S(=O)(=O)N3CCCCCC3)ccc2OC)cc1OCC	DAX1 inh-2 3.9
O=C(NCCCN1CCOCC1)c1cc(-c2ccc(O)cc2)on1	none
Cn1cc(C=C2C(=O)CC(C)(C)CC2=O)c2ccccc21	ssDAF-12 act 1.3
COc1ccc(-c2nnc(SCC(=O)N/N=C(\C)c3ccc(-c4ccccc4)cc3)n2-c2ccc(C)cc2)cc1	none (no result: DAX1 inh-1)
O=C(N/N=C/c1ccc(-c2ccccc2C(=O)O)o1)c1cccs1	hgDAF12 agonist 12.1
COc1ccc(Cn2ccc3ccc(-c4ccc5ccn(C(=O)c6ccccc6C)c5c4)cc32)cc1	none (no result: DAX1 inh-1)
C[C@@H]1CN([C@@H](C)CO)C(=O)CCCn2cc(nn2)CO[C@H]1CN(C)C(=O)Nc1ccc(C(C)(C)C)cc1	none (no result: DAX1 inh-1)
CC(=O)C(C(c1ccccc1)N1CCOCC1)N1CCOCC1 (centres undefined)	none
Cc1ccc(-n2c(SCc3ccc(Cl)c(Cl)c3)nnc2-c2ccc(C(C)(C)C)cc2)cc1	none (no result: DAX1 inh-1)
CC(=O)Nc1cc(C)c2nc(NC(C)=O)sc2c1	DAX1 inh-1 8.3
COCCNC(=O)c1ccc2c3n(nc2c1)-c1ccccc1CO3	hcDAF12 agonist 6.4, hgDAF12 agonist 12
CC1CCN(C(=O)C2CCC(CNc3c(N4CCCCC4)c(=O)c3=O)CC2)CC1 (centres undefined)	none
Cc1[nH]c2ccccc2c1Cc1nnc(SCC(N)=O)o1	DAX1 inh-1 4.7
COc1ccc(-n2c(O)c(C=NCc3ccccn3)c3ccccc3c2=O)c(OC)c1	hcDAF12 agonist 6.1
C#CCC(NC(=O)c1ccc(C(F)(F)F)cc1)C(=O)NCCC (centres undefined)	none
COc1ccccc1C(=O)N1CCC2CCN(C(=O)c3ccccc3)C2C1 (centres undefined)	none (no result: DAX1 inh-1)
CC(=O)C1(C(=O)NCc2ccccc2)CC(c2ccccn2)=NO1 (centres undefined)	none (no result: DAX1 inh-1)
CC1CCN(C(=O)COc2ccc3ccccc3c2Br)CC1	DAX1 inh-2 4.2
COc1ccccc1OCC(=O)Nc1ccc2c(c1)OCCO2	none
Cn1c2ccccc2n2c(=O)cc(-c3ccccc3)c(C#N)c12	DAX1 inh-1 5.4
Cc1ccc(C(=O)Oc2coc(CSc3ncccn3)cc2=O)cc1[N+](=O)[O-]	none (no result: DAX1 inh-1, DAX1 inh-2)
COc1cc(/C=N/n2c(-c3cc(-c4ccccc4)n[nH]3)n[nH]c2=S)ccc1OCc1ccccc1	none (no result: DAX1 inh-1)
CC(C)CC(CCOCCO)NC(=O)OCc1ccccc1[N+](=O)[O-] (centres undefined)	none (no result: DAX1 inh-1, DAX1 inh-2)
COC1=C[C@H](C(=O)N[C@H]2CCCC[C@@H]2NC(C)=O)[C@@]2(C)Cc3ccccc3[C@H]2CC1=O	none (no result: DAX1 inh-1)
COP(=O)(OC)c1nc(-c2cccc3ccccc23)oc1NCc1ccccc1	DAX1 inh-1 4.6
COc1cccc(COc2ccc3ccc(=O)oc3c2)c1	ssDAF-12 act 1.0
C[C@@H]1CCCN1c1ccc2c(c1)O[C@H]1CCN(C1)S2(=O)=O	none (no result: DAX1 inh-1)
CCOC(=O)CSc1nnc(Cn2c(=O)sc3ccccc32)n1C	DAX1 inh-1 5.8
Cc1ccc(NC(=O)CNCc2ccccc2OCC(=O)Nc2ccc(I)cc2)cc1	none (no result: DAX1 inh-1)
Cn1c(=O)c(-c2cc(=O)[nH][nH]2)c(O)c2ccccc21	hcDAF12 agonist 6.2 (no result: DAX1 inh-1)
CCc1nnc(NC(=O)CCC(=O)Nc2ccccc2)s1	none
O=C(CC1CCCC1)N1CC[C@H]2[C@H](CCCN2Cc2ccccc2)C1	none (no result: DAX1 inh-1)
CN1CCN(c2ccncc2S(=O)(=O)N2CCCCC2)CC1	DAX1 inh-1 4.9
COc1ccc2c(=O)c(Oc3ccc(C(=O)O)cc3)c(C(F)(F)F)oc2c1	DAX1 inh-2 4.2, ssDAF-12 act 0.9
COC(=O)[C@]12C[C@H](CC(=O)NCC34CC5CC(CC(C5)C3)C4)C(=O)N(Cc3ccc(Cl)cc3Cl)C1=C[C@H](C(C)(C)C)O[C@@H]2C	none (no result: DAX1 inh-1)
CCN(C(=O)COC(=O)CNC(=O)C1CCCCC1)c1ccccc1	ssDAF-12 act 1.0
O=C(CSc1n[nH]c(=O)n1C1CC1)c1ccc(F)cc1	none (no result: DAX1 inh-1)
COCCNC(=O)C1CC(c2ccccc2[N+](=O)[O-])=NO1 (centres undefined)	none
CCC(=O)N1CCC(C(=O)NC2CCCc3ccccc32)CC1 (centres undefined)	none (no result: DAX1 inh-1)
C[C@H](CO)N1C[C@H](C)[C@@H](CN(C)S(=O)(=O)c2ccccc2)Oc2ccc(NC(=O)NC3CCCCC3)cc2C1=O	DAX1 inh-2 4.2
Cc1ccccc1C1=NC(c2ccc(F)cc2F)ON1 (centres undefined)	none
COc1cccc(-c2nnc(SCc3cc(C)ccc3C)n2Cc2ccco2)c1	none (no result: DAX1 inh-1)
CCOC(=O)[C@@H](NC(=O)[C@@H]1CC=C[C@@H]2CCN(Cc3ccc(Cl)cc3)C(=O)[C@@H]21)C(C)C	none (no result: DAX1 inh-1, DAX1 inh-2)
COC(=O)[C@]12C[C@H](CC(=O)NCc3ccc(C)o3)C(=O)N(Cc3ccc(Cl)cc3Cl)C1=C[C@H](C1CCCC1)O[C@@H]2C	none (no result: DAX1 inh-1)
N#CCC[C@H]1CC[C@]2(CCCN(C(=O)c3ccc4ccccc4n3)C2)O1	none (no result: DAX1 inh-1)
COc1cccc(O[C@H]2C=C[C@@H](c3ccccc3)O[C@@H]2CO)c1	none (no result: DAX1 inh-1)
O=[N+]([O-])/C=C/c1cc2ccccc2[nH]1	hcDAF12 agonist 5.8
Cc1cc(C)c2c(N)c(C(=O)NN)sc2n1	none
Cc1ccc2nc(-c3cccc(Br)c3)c(Cc3ccccc3)n2c1	hcDAF12 agonist 8.1, DAX1 inh-2 4.2, ssDAF-12 act 1.9 (no result: DAX1 inh-1)
Cc1ccccc1CN1CCCCC(NC(=O)Nc2cccc([N+](=O)[O-])c2)C1=O (centres undefined)	none (no result: DAX1 inh-1)
O=C(OCC(=O)N1CCOCC1)c1ccccc1Br	none
O=c1[nH][nH]cc1C=Nc1ccc(Cl)cc1Cl	ssDAF-12 act 1.6
CCc1ccc2c(c1)/C(=N/N(C)C(=S)NC)C(=O)N2	hcDAF12 agonist 6.4
Cc1ccc(CN2CCCCC(NC(=O)c3cccc(C(F)(F)F)c3)C2=O)cc1 (centres undefined)	none (no result: DAX1 inh-1)
NNC(=O)c1ccc(COc2ccc3c(c2)CCC3)o1	hgDAF12 agonist 11
COc1cc2c3c(c1)c(N=NC(N)=S)c(O)n3C(C)(C)C=C2C	DAX1 inh-1 7.1
Cc1nn(-c2ccccc2)c2c1C(c1ccc(O)c(O)c1)N1C(=N2)C(Nc2ccccc2)=Nc2ccccc21 (centres undefined)	DAX1 inh-1 4.3
Cc1cc(NC(=O)C(C)SCC(=O)O)no1 (centres undefined)	none
